Test results published in PubChem BioAssay AID1645851 (National Center for Advancing Translational Sciences (NCATS), 2021).
The whole screen tested about 140,000 compounds, of which about 1,200 (0.86%) were called active. The list comes from a sample in which actives are over-represented; it also holds similar structures and randomly drawn compounds. A number with no mark means an inactive call. No stated cut-off is given here; in the data, active means activity change below about -25%; inactive means the rest.

Each compound was assayed against Inositol hexakisphosphate kinase 1 (Homo sapiens) (UniProt Q92551) (assay: Primary qHTS assay for small molecule inhibitors of Inositol hexaphosphate kinase 1 (IP6K1)). Conditions: ADP-Glo luminescence, 2 h, hits give low values.
Description: Assay Provider: Huijun Wei, M.S., Ph.D. School of Medicine, Johns Hopkins University, Baltimore, MD Inositol hexakisphosphate kinases (IP6Ks) catalyze pyrophosphorylation of inositol hexakisphosphate (IP6) into inositol 5-diphospho-1,2,3,4,6-pentakisphosphate (IP7), which is involved in numerous areas of cell physiology including glucose homeostasis, blood coagulation and neurological development. Inhibition of IP6Ks may be effective for the treatment of Type II diabetes, thrombosis, and psychiatric disorders. We performed a quantitative high throughput screen (qHTS) of 158,410 compounds for IP6K1 inhibitors using ankinase activity ADP-Glo Max assay. […] Medicinal chemistry SAR efforts in three chemical series identified potent IP6K1 inhibitors, which were further validated in an orthogonal LC-MS IP7 analysis.
PROTOCOL TABLE SEQUENCE No. (e.g., 1, 2, 3, etc.); […] (e.g., Cells, Incubation, Reagent, etc.); VALUE and DESCRIPTION. 1. Reagent, 3 uL of 1.3 mM ATP and 130 uM IP6 mixture in assay buffer was dispensed to a white, 1536-well assay plate. 2. Compound, 23 nL of compounds of the top two doses (57.5 uM and 19.1 uM final concentration) of the libraries were dispensed into the mixture using the Kalypsis pintool. 3. Reagent, 1 uL of 2.4 uM IP6K1 was dispensed to the assay plates. 4. Incubation, 2 hr incubation at room temperature. 5. Reagent, 2 uL of ADP-Glo reagent was added to the wells. 6. Incubation, 1 hr incubation at room temperature. 7. Reagent, 4 uL or ADP-Glo substate was added to the wells. 8. Incubation, 45 min incubation at room temperature. 9. Detection, luminescence signal was detected using the ViewLux microplate imager (PerkinElmer).
Further: series mostly up to about 58 µM.
On the % scale 0 is the no-effect control and ±100 the full control effect.

Inositol hexakisphosphate kinase 1 (Homo sapiens), sequence (Q92551 whole entry, looked up): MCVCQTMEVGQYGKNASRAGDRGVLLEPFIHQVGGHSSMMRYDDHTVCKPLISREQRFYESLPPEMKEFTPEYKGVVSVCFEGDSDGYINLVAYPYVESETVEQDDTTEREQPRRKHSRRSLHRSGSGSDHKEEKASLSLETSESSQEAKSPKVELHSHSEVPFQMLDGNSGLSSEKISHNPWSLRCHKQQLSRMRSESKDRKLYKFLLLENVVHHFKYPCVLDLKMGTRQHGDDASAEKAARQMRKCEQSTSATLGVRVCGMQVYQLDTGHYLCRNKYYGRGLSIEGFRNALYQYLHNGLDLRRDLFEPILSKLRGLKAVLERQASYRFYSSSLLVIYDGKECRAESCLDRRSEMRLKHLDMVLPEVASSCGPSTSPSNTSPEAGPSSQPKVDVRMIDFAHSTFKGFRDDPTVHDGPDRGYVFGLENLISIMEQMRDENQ

Row | Compound | activity change
1 | Oc1ccc2c3c1O[C@H]1c4[nH]c5c(N=C=S)cccc5c4C[C@@]4(O)[C@@H](C2)N(CC2CC2)CC[C@]314 | -97.1% (active)
2 | C/C=C(\C)C(O)C(C)/C=C(C)/C=C/C/C(C)=C/Cc1nc(OC)c(OC)c(O[C@@H]2O[C@@H](C)[C@H](O)[C@@H](O)[C@H]2O)c1C (stereo not given in full) | -8.45%
3 | NC(=O)[C@@H](CC1CC1)[C@@H](CCC(F)(F)F)C(=O)N[C@H]1N=C(c2ccccc2)c2cccc(F)c2NC1=O | 10.6%
4 | C[C@@H]1C[C@@H](O)[C@]2(O)O[C@@H]3C[C@@]4(C=O)C(CC[C@@H]5C4CC[C@]4(C)[C@@H](C6=CC(=O)OC6)CC[C@]54O)C[C@H]3O[C@@H]2O1 (stereo not given in full) | 17.6%
5 | CO[C@]12CC[C@@]3(C[C@@H]1[C@](C)(O)C(C)(C)C)[C@@H]1Cc4ccc(O)c5c4[C@@]3(CCN1CC1CC1)[C@H]2O5 | 0.147%
